Data: PubChem BioAssay (EPA / NIEHS)
The source made the active and inactive calls. Rule for the calls: active = hit-call score of the fitted dose curve at least 0.9, where 1 is the maximum; inactive = score below 0.9.

Assay: ATG_AP_2_CIS: Attagene CIS-FACTORIAL HepG2 Assay for human Activator Protein 2 (AP-2) (AID 2282932)
Details: HepG2 AP-2 cis-reporter, Attagene transcription factor profiling; actives raise or lower the signal
Experimental: ATG_CIS is a cell-based, multiplexed-readout assay that uses HepG2, a human liver cell line, with measurements taken at 24 hours after chemical dosing in a 24-well plate.ATG_AP_2_CIS is one of 52 assay component(s) measured or calculated from the ATG_CIS assay. It is designed to make measurements of mRNA induction, a form of inducible reporter, as detected with fluorescence intensity signals by Reverse transcription polymerase chain reaction (RT-PCR) and Capillary electrophoresis technology.Data from the assay component ATG_AP_2_CIS was analyzed into 1 assay endpoint. This assay endpoint, ATG_AP_2_CIS, was analyzed with bidirectional fitting relative to DMSO as the negative control and baseline of activity. Using a type of inducible reporter, measures of mRNA for gain or loss-of-signal activity can be used to understand the reporter gene at the transcription factor-level as they relate to the gene TFAP2A and TFAP2B and TFAP2D. Furthermore, this assay endpoint can be referred to as a primary readout, because this assay has produced multiple assay endpoints where this one serves a reporter gene function. To generalize the intended target to other relatable targets, this assay endpoint is annotated to the dna binding intended target family, where the subfamily is basic helix-turn-helix leucine zipper.
Human liver HepG2 cells are transiently transfected with multiple reporter transcription units (MRTUs) in 6-well plates using FuGene 6 reagent (Roche; 3 ml FuGene/1 mg DNA). The MRTU constructs are regulated by a cis-regulating element (promoter). […] A major difference between the CIS and TRANS system is that in CIS activities of endogenous TFs are measured, whereas the TRANS assay evaluates changes in activities of exogenous, chimeric NR-Gal4 proteins. […] At the end of 24 hour incubation, total RNA was isolated using TriZol reagent (Invitrogen). The isolated RNA is then reverse-transcribed using oligo(dT) primer and Mo-MLV reverse transcriptase (Invitrogen) with DNAse I (Ambion) treatment for 30 min. The one-tenth of the produced cDNA was amplified by PCR using Taq DNA polymerase (Invitrogen) and two reporter sequence-specific primers. The PCR products were fluorescently labeled by primer extension with 6-arboxyfluorescein (6-FAM) 5'-labeled reporter sequence-specific primer (2 min at 95 C, 20 s at 68 C and 10 min at 72 C) and these products were digested with 5U of HpaI (New England Biolabs) for 2h at 37 C. The fragments were purified using Qiaquick PCR columns (Qiagen), analyzed on an ABI 3130xL genetic analyzer (Applied Biosystems) with peak positions identified by using a set of X-rhodamine (ROX)-labeled MapMarker1000 molecular weight standards (BioVentures). The raw capillary electrophoresis data was processed using Attagraph software (Attagene).

Question: Which outcome does the source give for `CC(C)C(=O)OCCOc1ccccc1` here?
Answer: The outcome was “inactive”.

Question: For `COc1ccc(-c2coc3cc(O)cc(O)c3c2=O)cc1`, which outcome is on record?
Answer: Its outcome is “inactive”.

Question: Which outcome does the source give for `C=C[Si](OCCOC)(OCCOC)OCCOC` here?
Answer: Its outcome is “inactive”.

Question: For `CC1=CC=C(C(C)C)CC1`, which outcome is on record?
Answer: The outcome was “inactive”.

Question: With `O=C(O)CCCC(=O)O` as the compound, how does the outcome read?
Answer: The outcome was “inactive”.

Question: Which outcome does the source give for `CC(c1cc(C(C)(C)C)cc(C(C)(C)C)c1O)c1cc(C(C)(C)C)cc(C(C)(C)C)c1O` here?
Answer: The outcome was “inactive”.

Question: Which outcome does the source give for `CC(C)(C)NC(=O)[C@H]1CC[C@H]2[C@@H]3CC[C@H]4NC(=O)C=C[C@]4(C)[C@H]3CC[C@]12C` here?
Answer: Its outcome is “inactive”.

Question: With `CC1=CCC(C(C)C)C=C1` (stereo not given) as the compound, how does the outcome read?
Answer: The outcome was “inactive”.

Question: With `CC(C)C(=O)OCCc1ccccc1` as the compound, how does the outcome read?
Answer: The outcome was “inactive”.

Question: For `CCCCCC1=CCCC1=O`, which outcome is on record?
Answer: The outcome was “inactive”.

Question: Which outcome does the source give for `Cc1ccc(S(=O)(=O)N=C=O)cc1` here?
Answer: Its outcome is “inactive”.

Question: For `CC(=O)c1ccc(S(=O)(=O)NC(=O)NC2CCCCC2)cc1`, which outcome is on record?
Answer: The outcome was “inactive”.

Question: With `C=CC(=O)OCCCCCCOC(=O)C=C` as the compound, how does the outcome read?
Answer: Its outcome is “inactive”.

Question: Which outcome does the source give for `CCCCOCC(C)O` (stereo not given) here?
Answer: The outcome was “inactive”.

Question: For `CC1(C)CC(O)CC(C)(C)N1[O]`, which outcome is on record?
Answer: Its outcome is “inactive”.

Question: Which outcome does the source give for `C=C1C[C@H]2[C@@H]3C=C(C)C4=CC(=O)CC[C@]4(C)[C@H]3CC[C@]2(C)[C@@]1(OC(C)=O)C(C)=O` here?
Answer: Its outcome is “inactive”.

Question: With `CC(=O)CCC=C(C)C` as the compound, how does the outcome read?
Answer: Its outcome is “inactive”.

Question: Which outcome does the source give for `CC1C(C)(C)C2=C(C(=O)CCC2)C1(C)C` (stereo not given) here?
Answer: The outcome was “inactive”.

Question: With `Oc1c(Cl)cc(Cl)c(Cl)c1Cl` as the compound, how does the outcome read?
Answer: Its outcome is “inactive”.

Question: With `CCCCCCCCC(CO)CCCCCC` (stereo not given) as the compound, how does the outcome read?
Answer: The outcome was “inactive”.

Question: For `O=C(Nc1ccccc1)c1cc(Cl)ccc1O`, which outcome is on record?
Answer: The outcome was “inactive”.

Question: With `c1ccc(Nc2cccc3ccccc23)cc1` as the compound, how does the outcome read?
Answer: The outcome was “inactive”.

Question: For `Cn1ccnc1`, which outcome is on record?
Answer: The outcome was “inactive”.

Question: With `CCCCCCCCCCCCCc1ccccc1` as the compound, how does the outcome read?
Answer: The outcome was “inactive”.

Question: With `CC(=O)/C=C/C1C(C)=CCCC1(C)C` (stereo not given) as the compound, how does the outcome read?
Answer: The outcome was “inactive”.

Question: Which outcome does the source give for `CC(C)(C)C1CCC(=O)CC1` here?
Answer: Its outcome is “inactive”.

Question: With `Oc1ccc(-c2ccccc2)c(Cl)c1` as the compound, how does the outcome read?
Answer: The outcome was “inactive”.

Question: For `N#CC1(N)CCCCC1`, which outcome is on record?
Answer: The outcome was “inactive”.

Question: With `CCC(C)(O)CCCC(C)C` (stereo not given) as the compound, how does the outcome read?
Answer: Its outcome is “inactive”.

Question: With `COC(=O)c1ccc(C(=O)OC)c(C(=O)OC)c1` as the compound, how does the outcome read?
Answer: Its outcome is “inactive”.

Question: Which outcome does the source give for `Cc1cc(=O)[nH]c(=O)[nH]1` here?
Answer: Its outcome is “inactive”.

Question: For `CN(C)c1ccc2nc3ccc(=[N+](C)C)cc-3sc2c1`, which outcome is on record?
Answer: Its outcome is “inactive”.

Question: With `O=C1CCCCCCCCCCC1` as the compound, how does the outcome read?
Answer: Its outcome is “inactive”.

Question: With `Nc1ncnc2nc[nH]c12` as the compound, how does the outcome read?
Answer: The outcome was “inactive”.

Question: Which outcome does the source give for `CCOB(OCC)OCC` here?
Answer: The outcome was “inactive”.

Question: Which outcome does the source give for `Cc1cc(C)n(CO)n1` here?
Answer: The outcome was “inactive”.

Question: With `CCCCCCCCCCCCCC(=O)OC(C)C` as the compound, how does the outcome read?
Answer: Its outcome is “inactive”.

Question: Which outcome does the source give for `C=CCCCCCCCCC=O` here?
Answer: The outcome was “inactive”.

Question: With `COc1cc(C)ccc1O` as the compound, how does the outcome read?
Answer: Its outcome is “inactive”.

Question: For `CCCCCC(=O)OCC`, which outcome is on record?
Answer: Its outcome is “inactive”.
